{"source": "PubChem BioAssay (EPA / NIEHS)", "note": "Where “and” joins values, the source holds several entries; their conditions need not be identical. Identical values can stand only once. More than one record can exist for a structure, and the calls need not agree. Calls of active or inactive are those of the source. The calls were made as follows: active = hit-call score of the fitted dose curve at least 0.9, where 1 is the maximum; inactive = score below 0.9.", "data": [{"read-out": "TIMP metallopeptidase inhibitor 2 (TIMP2), TIMP2 (gene 7077)", "assay": "BSK_hDFCGF_TIMP2: BioMAP Diversity Plus: hDFCGF Assay for TIMP metallopeptidase inhibitor 2 (TIMP2) Biomarker Activity (AID 2284289)", "conditions": "primary human foreskin fibroblasts", "experimental": "BSK_hDFCGF is a cell-based, multiplexed-readout assay that uses foreskin fibroblast, a human skin primary cell, with measurements taken at 24 hours after chemical dosing in a 96-well plate.BSK_hDFCGF_TIMP2 is an assay component measured in the BSK_hDFCGF assay. It measures TIMP-2 antibody related to regulation of gene expression using ELISA technology.Data from the assay component BSK_hDFCGF_TIMP2 was analyzed at the endpoint, BSK_hDFCGF_TIMP2, in the positive analysis fitting direction relative to DMSO as the negative control and baseline of activity. Using a type of binding reporter, gain or loss-of-signal activity can be used to understand protein changes. To generalize the intended target to other relatable targets, this assay endpoint is annotated to the 'protease' intended target family, where the subfamily is 'matrix metalloproteinase'.\nThe levels of cell surface (or secreted, indicated by the prefix \"s\") biomarker endpoints were measured by ELISA. Overt cytotoxicity to cells in confluent adherent cultures (all systems other than the BT system) was assessed by measuring total protein levels using sulforhodamine B (SRB) staining in parallel cultures at the time of biomarker measurements, indicated as SRB endpoints. For proliferation assays for adherent cell types, individual cell types are cultured at sub-confluence and relative cell numbers quantified by SRB staining at time points optimized for each system (48 h: 3C and CASM3C systems; 72 h: BT and HDF3CGF systems; 96 h: SAg system). SRB was performed by staining cells with 0.1% SRB after fixation with 10% TCA and reading wells at 560 nm.Viability and proliferation of PBMC (T cells) was quantified by Alamar Blue reduction for the SAg and BT systems. For PBMC viability (referred to as PBMC Cytotoxicity within the assay endpoint names), cells were plated (75,000/well in a 96-well plate) and then chemical samples added for 1 h before addition of activators, SEB and TSST-1 (20 ng/mL final concentration each). Cells were incubated for 90 h. Then, Alamar Blue (20 uL/well) (Invitrogen, Cat DAL1100) was added for 6 h, and the plates were read with a fluorescence microplate reader at 546/580 nm (excitation/emission). For PBMC proliferation, cells were plated and activated as above but incubated for only 16 h prior to addition of Alamar Blue. Plates were read after 6 h.", "values": [{"smiles": "O=C(Cl)C(F)(F)C(F)(F)C(F)(F)C(F)(F)C(F)(F)C(F)(F)C(F)(F)C(F)(F)F", "AC50": "1.59 µM (active)", "outcome": "inactive"}, {"smiles": "O=S(=O)(O)C(F)(F)C(F)(F)C(F)(F)C(F)(F)C(F)(F)C(F)(F)C(F)(F)F", "outcome": "inactive"}, {"smiles": "O=C(O)C(F)(F)C(F)(F)F", "outcome": "inactive"}, {"smiles": "FC(F)(I)C(F)(F)C(F)(F)C(F)(F)I", "AC50": "46 µM (active)", "outcome": "inactive"}, {"smiles": "C=CC(=O)OCC(F)(F)C(F)(F)C(F)(F)C(F)(F)C(F)(F)C(F)(F)C(F)(F)F", "outcome": "inactive"}, {"smiles": "OCC(F)(F)C(F)(F)C(F)(F)C(F)(F)C(F)(F)C(F)(F)F", "outcome": "inactive", "AC50": "42.2 µM (active)"}, {"smiles": "OCC(F)(F)C(F)(F)C(F)(F)C(F)(F)C(F)(F)C(F)F", "outcome": "inactive"}, {"smiles": "FC(F)(F)C(F)(F)C(F)(F)C(F)(F)C(F)(F)C(F)(F)C(F)(F)Br", "outcome": "inactive"}, {"smiles": "CCCCCCOC(=O)c1ccccc1O", "AC50": "31.2 µM (active) and 20.2 µM (active)"}, {"smiles": "O=C(O)C(F)(F)C(F)(F)C(F)(F)C(F)(F)C(F)(F)C(F)(F)C(F)(F)C(F)(F)C(F)(F)C(F)(F)C(F)(F)C(F)(F)F", "outcome": "inactive"}, {"smiles": "O=C(O)C(F)(F)C(F)(F)C(F)F", "outcome": "inactive"}, {"smiles": "CCCCC(CC)COP(=O)(O)OCC(CC)CCCC", "note": "(stereo unspecified)", "outcome": "inactive"}, {"smiles": "FC(F)(Br)C(F)(F)C(F)(F)C(F)(F)C(F)(F)C(F)(F)Br", "outcome": "inactive"}, {"smiles": "FC(F)(F)C(F)(F)C(F)(F)N(C(F)(F)C(F)(F)C(F)(F)F)C(F)(F)C(F)(F)C(F)(F)F", "outcome": "inactive"}, {"smiles": "O=C(O)C(F)(OC(F)(F)C(F)(OC(F)(F)C(F)(F)C(F)(F)F)C(F)(F)F)C(F)(F)F", "note": "(stereo unspecified)", "outcome": "inactive"}, {"smiles": "OCC(F)(F)C(F)(F)C(F)(F)C(F)F", "outcome": "inactive"}, {"smiles": "O=C(O)C(F)(F)C(F)(F)C(F)(F)F", "outcome": "inactive"}, {"smiles": "O=C(O)C(F)(F)C(F)(F)C(F)(F)C(F)(F)C(F)(F)C(F)(F)C(F)(F)C(F)(F)C(F)(F)C(F)(F)C(F)(F)C(F)(F)C(F)(F)F", "outcome": "inactive"}, {"smiles": "O=C(O)C(F)(F)C(F)(F)C(F)(F)C(F)(F)C(F)(F)C(F)(F)C(F)(F)C(F)(F)C(F)(F)C(F)F", "outcome": "inactive"}, {"smiles": "FC(F)(F)C(F)(F)C(F)(F)C(F)(F)C(F)(F)CCI", "outcome": "inactive"}, {"smiles": "NC(=O)C(F)(F)C(F)(F)C(F)(F)C(F)(F)F", "outcome": "inactive"}, {"smiles": "O=P(O)(O)OCCC(F)(F)C(F)(F)C(F)(F)C(F)(F)C(F)(F)C(F)(F)F", "outcome": "inactive"}, {"smiles": "OCCCC(F)(F)C(F)(F)C(F)(F)F", "outcome": "inactive"}, {"smiles": "O=C(O)C(F)(OC(F)(F)C(F)(OC(F)(F)C(F)(OC(F)(F)C(F)(F)C(F)(F)F)C(F)(F)F)C(F)(F)F)C(F)(F)F", "note": "(stereo unspecified)", "outcome": "inactive"}, {"smiles": "O=C(O)C(F)(F)C(F)(F)C(F)(F)C(F)(F)C(F)(F)C(F)(F)C(F)(F)C(F)(F)Cl", "AC50": "6.54 µM (active)", "outcome": "inactive"}, {"smiles": "COC(=O)CCC(F)(F)C(F)(F)C(F)(F)C(F)(F)F", "outcome": "inactive"}, {"smiles": "FC(F)(F)C(F)(F)C(F)(F)C(F)(F)C(F)(F)C(F)(F)C(F)(F)C(F)(F)CCS", "AC50": "0.0245 µM (active)", "outcome": "inactive"}, {"smiles": "C=C(C)C(=O)OCC(F)(F)C(F)(F)C(F)(F)C(F)(F)C(F)(F)C(F)(F)C(F)(F)F", "outcome": "inactive"}, {"smiles": "O=S(=O)(OCC(F)F)C(F)(F)F", "outcome": "inactive"}, {"smiles": "C=C(C)C(=O)OCCC(F)(F)C(F)(F)C(F)(F)C(F)(F)C(F)(C(F)(F)F)C(F)(F)F", "outcome": "inactive"}, {"smiles": "Cc1ccc(S(=O)(=O)OCC(F)(F)C(F)(F)C(F)(F)C(F)(F)C(F)(F)C(F)F)cc1", "outcome": "inactive"}, {"smiles": "CCO[Si](CCC(F)(F)C(F)(F)C(F)(F)C(F)(F)C(F)(F)C(F)(F)F)(OCC)OCC", "outcome": "inactive"}, {"smiles": "FC(F)(F)C(F)(F)C(F)(F)C(F)(F)CCI", "outcome": "inactive"}, {"smiles": "O=C(O)C=C(C(F)(F)F)C(F)(F)F", "outcome": "inactive"}, {"smiles": "N=C(N)C(F)(F)C(F)(F)C(F)(F)C(F)(F)C(F)(F)C(F)(F)C(F)(F)F", "outcome": "inactive", "AC50": "30 µM (active)"}]}]}
